Measurements published in PubChem BioAssay AID504332 (National Center for Advancing Translational Sciences (NCATS), 2011).
In all, about 350,000 compounds went through this assay and about 31,000 (8.9%) were called active. Not shown: some 15% with an inconclusive outcome. The call rests on the fitted dose curve; in most records, active means well fitted inhibition curve with a large enough effect; inconclusive means small, poorly fitted or top-dose-only effect; inactive means no such curve, though single readings can be large or run the other way. This excerpt belongs to a sample that is enriched for actives.

Target: Histone-lysine N-methyltransferase EHMT2 (Homo sapiens) (UniProt Q96KQ7)
Sequence (Q96KQ7 913-1193 limits assumed): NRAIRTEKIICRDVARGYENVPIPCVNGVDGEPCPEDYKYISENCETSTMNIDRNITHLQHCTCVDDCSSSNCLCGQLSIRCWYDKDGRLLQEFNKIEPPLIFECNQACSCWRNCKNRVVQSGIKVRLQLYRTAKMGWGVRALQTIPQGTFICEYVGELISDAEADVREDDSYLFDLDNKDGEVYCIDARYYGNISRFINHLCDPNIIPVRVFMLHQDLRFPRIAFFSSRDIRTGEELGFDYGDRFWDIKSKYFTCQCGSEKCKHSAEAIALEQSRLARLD
Test: qHTS Assay for Inhibitors of Histone Lysine Methyltransferase G9a; further: nearly all actives have a fitted effect of over 75% in size
Details: G9a H3K9 monomethylation, AlphaScreen, 2 h; series mostly up to 59 µM
Text: Methylated lysines, on the N-terminal tails of histone proteins serve as epigenetic markers to recruit factors that can then modify local chromatin structure to lead to functional consequences. G9a and other members of the SUV39 family of the SET domain-containing superfamily of histone lysine methyltransferases (HMT) have been identified to specifically methylate Lys9 of histone H3 (H3K9). G9a catalyzes the mono- and di-methylation of H3K9 in mammalian euchromatic regions, where the resulting H3K9me2 is indicative of transcriptional repression. […] The inhibition of G9a will result in transcriptional activation and work synergistically with DNA methyltransferase and histone deacetylase inhibitors, to kill cancer cells. This qHTS assay for identification of G9a inhibitors is a chemiluminescence based AlphaScreen (PerkinElmer). Methylation of biotinylated-histone peptide is measured through specific antibody-based detection, in conjunction with streptavidin-coated donor and anti-IgG antibody-coated acceptor beads. The method is particularly well suited for detection of inhibitors acting by the desired histone peptide competitive mechanism and is applicable to testing other HMTs. Although AlphaScreen has significant advantages with its utility in a variety of epigenetic target assays, the primary screening data provided in this deposition should be used with caution due to the prevalence of screening artifacts. An AlphaScreen counterscreen is highly recommended to be run against any putative actives to eliminate non specific artifacts. Alternatively, one can use other AlphaScreen assays in PubChem to filter out promiscuous hits. Quinn et al. A chemiluminescence-based method for identification of histone lysine methyltransferase inhibitors. Mol Biosyst 6(5): 782-8. 2010. PMID: 20567762 [2] Baell,Holloway. New substructure filters for removal of pan assay interference compounds (PAINS) from screening libraries and for their exclusion in bioassays. J Med Chem. 53(7):2719-40. 2010. PMID: 20131845 NIH Molecular Libraries Probe Production Network [MLPCN] NIH Chemical Genomics Center [NCGC] Structural Genomics Consortium (SGC) NIH Grant: 5U54 MH084681-02
To each well of a 1,536w plate, 2ul of HMT enzyme (final 20nM) were added, using a nanoliter dispenser. The G9a- and GLP-inhibitor BIX-01294 (CID: 25150857) are used as an intraplate control, with a 16-point titration in duplicate. A Kalypsys pin-tool transferred 23nl of library compound solution in DMSO to each well. Following a 15 min incubation of enzyme with compounds at room temperature, 1ul mixture of b-H3K9 peptide substrate (final 500nM) and SAM cofactor (final 20uM) were added. Reactions were allowed to proceed at room temperature for 2 hours. Methylated b-H3K9 peptide product was detected with 0.5 ug/mL rabbit polyclonal anti-monomethyl histone H3K9 antibody (Abcam Inc., Cambridge, MA) and 20 ug/mL each streptavidin-coated donor and anti-rabbit IgG acceptor AlphaScreen beads. Antibody and beads were added in a 1ul dispense, for a final volume of 4ul, and plates were incubated, protected from the light, for 10 min at room temperature. Microplates were then read on an EnVision multilabel plate reader using the 1,536 plate HTS AlphaScreen aperture (excitation time 80 ms, measurement time 240 ms).
On the % scale 0 is the no-effect control and ±100 the full control effect; potency means the concentration at half of the fitted maximal effect.

Potency, inactive:
COC(=O)c1sccc1S(=O)(=O)N(CC(=O)Nc1ccc(C)c(F)c1)c1ccc(C)c(C)c1, Cc1nn2c(=O)cc(COC(=O)c3cccc(NC(=O)COc4ccccc4Cl)c3)nc2s1, CC1=C(C(=O)OCc2ccc(C)cc2)C(c2ccccc2Cl)CC(=O)N1 (configuration not stated), COc1ccc(-c2nc3nc(C)cc(C)n3c2Nc2c(C)cccc2C)cc1, CCc1ccc(S(=O)(=O)n2ccnc2)cc1, COc1ccc(C(=O)NC2CC2)cc1OC1CCN(Cc2ccc(SC)cc2)CC1, Cc1ccc(CN(Cc2cccnc2)C(=S)Nc2cc(Cl)ccc2C)cc1, O=C(Nc1ccc(F)cc1F)N1CCCN(CCOc2ccccc2)CC1, CCNC(=S)Nc1cccc(Cl)c1C, Cc1ccc(NC(=S)N(Cc2ccco2)C(C)c2cccs2)cc1 (configuration not stated), CCCCC(C(=O)OCC(=O)c1ccc(OC)cc1)N1C(=O)c2ccccc2C1=O (configuration not stated), COCCNc1ncnc2c1c(-c1ccccc1)cn2-c1ccc(C)c(Cl)c1, COc1cccc(NC(=O)CSc2nnc(-c3cccnc3)o2)c1, Cc1ccc2nc(-c3ccncc3)cc(C(=O)Nc3ccncc3)c2c1, CC(C)N1C(=O)C2C(C(=O)NC3CCCCC3)C3C=CC2(O3)C1C(=O)NC1CCCC1 (configuration not stated), CCn1cc2nc(SCc3ccccc3Cl)n(CCc3ccccc3)c(=O)c2n1, COc1ccccc1C1CCN(c2ccc([N+](=O)[O-])cn2)CC1

Potency, active:
COc1ccc(OCc2n[nH]c(=S)n2N)cc1 1.78 µM, CCN(CC)CCN1C(=O)C2C(C(=O)Nc3ccc(Br)cc3)C3C=CC2(O3)C1C(=O)NC1CCCCC1 (configuration not stated) 50.1 µM, CN(C(=O)CSc1nncc2ccccc12)C1CCCCC1 50.1 µM, C/C=C/c1ccc(OCC(O)CN2CCCCCCC2)c(OC)c1 (configuration not stated) 20 µM, O=S(=O)(O)c1nc2ccccc2n1Cc1ccc(Cl)cc1 50.1 µM, Cc1[nH]n(C(N)=S)c(=O)c1N=Nc1ccc(Cl)cc1Cl 44.7 µM

activity, negative = inhibition, inactive:
COc1cccc(NC(=O)CN(C)CC(=O)c2c(N)n(Cc3ccccc3)c(=O)n(C)c2=O)c1 -2.39% [at 2.33 µM], O=C(NCc1cccc(Cl)c1)C1=CC=CN2CCS(=O)(=O)N=C12 -59.1% [at 12.7 µM], COC(CCN(C)C)(c1ccccc1)c1ccccc1 -3.15% [at 102 µM], COc1ccc(C)cc1-n1nnnc1SCc1nc2ccccc2c(=O)[nH]1 -44% [at 102 µM]
